# Assay outcomes (PubChem BioAssay)
# The list is not random: actives were taken first. Their share in the collection is about 12%.
# HP1b binding inh – HTS for Inhibitors of HP1-beta Chromodomain Interactions with Methylated Histone Tails; actives 0.56% (n = 390,000); AID 540317, 2011; Potency, µM (series often up to 114 µM), for inactives: top-dose activity change, negative = inhibition, most hits filed as inhibitors; Chromobox protein homolog 1 (Homo sapiens), P83916; AlphaScreen HP1-beta / biotin-H3K9me3 peptide binding; further: nearly all actives have a fitted effect of over 70% in size
#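 HP1-beta protein (50 nM final) preincubated 30 min at room temperature with biotinylated H3(1-18)K9me3 peptide (50 nM) in PBS pH 7.4, 0.01% Tween-20, then compound added for 30 min. AlphaScreen streptavidin donor/nickel chelate acceptor beads (10 ug/mL final), 30 min dark, luminescence read.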
# G9a inh – qHTS Assay for Inhibitors of Histone Lysine Methyltransferase G9a | Histone-lysine N-methyltransferase EHMT2 (Homo sapiens), Q96KQ7 | G9a H3K9 monomethylation, AlphaScreen, 2 h | Potency, µM (top dose mostly 102 µM), for inactives: at the highest dose activity, negative = inhibition, most hits filed as inhibitors | actives 8.8% (n = 350,000) | AID 504332, 2011; further: on the % scale 0 is the no-effect control and ±100 the full control effect; nearly all actives have a fitted effect of over 75% in size
#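 Methyltransferase reactions run at room temperature for 2 h (20 nM enzyme, 500 nM biotin-H3K9 peptide, 20 uM SAM) after a 15 min compound preincubation; product detected by AlphaScreen beads and anti-H3K9me1 antibody.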
# L3MBTL1 inh – qHTS Assay for the Inhibitors of L3MBTL1; Lethal(3)malignant brain tumor-like protein 1 (Homo sapiens), Q9Y468; AlphaScreen L3MBTL1–H3K9me1 peptide binding; Potency, µM (series often up to 57.1 µM), for inactives: top-dose activity, negative = inhibition, usual class: inhibitors; actives 0.66% (n = 230,000); further: on the % scale 0 is the no-effect control and ±100 the full control effect; nearly all actives have a fitted effect of over 60% in size
#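 L3MBTL1 (50 nM) pre-complexed 30 min with biotinylated H3(1-15)K9me1 peptide (75 nM), then compounds added for 30 min at room temperature; AlphaScreen streptavidin donor/nickel chelate acceptor beads (10 ug/mL final) read after 30 min dark incubation.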
# Sfp inh – qHTS Assay for Inhibitors of Bacillus subtilis Sfp phosphopantetheinyl transferase (PPTase); 4'-phosphopantetheinyl transferase ffp (Bacillus subtilis), Q9F4F7; Biochemical Sfp PPTase activity, qHTS; Potency, µM, without a hit: largest response in the series, negative = inhibition, usual class: inhibitors; actives 3.5% (n = 310,000);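 further: the enzyme is Sfp with the accession as filed and its product quenches rhodamine fluorescence; 0% = enzyme reaction without inhibitor and -100% = no enzyme wells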
#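 Buffer: 50 mM Hepes-Na pH 7.6, 10 mM MgCl2, 0.01% Nonidet P-40, 0.01% BSA. Enzyme 15 nM, pre-exposed to compound 15 min; substrates then added and fluorescence change tracked over 30 min.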
# BAZ2B block – qHTS Assay for Inhibitors of BAZ2B. Bromodomain adjacent to zinc finger domain protein 2B (Homo sapiens), Q9UIF8. AlphaScreen BAZ2B-H3K14Ac peptide displacement. Potency, µM (series often up to 114 µM), for inactives: at the top dose activity change, negative = inhibition, most hits filed as inhibitors. actives 4.4% (n = 360,000); further: on the % scale 0 is the no-effect control and ±100 the full control effect; nearly all actives have a fitted effect of over 60% in size
#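 AlphaScreen displacement of biotin-H3(5-23)K14Ac peptide (50 nM final) from BAZ2B (50 nM final) in PBS pH 7.4, 0.01% Tween-20; complex preformed 30 min RT, then compounds (top 110 uM) 30 min RT, beads 20 min dark.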
# JMJD2A Tudor inh – qHTS Assay for Inhibitors of JMJD2A-Tudor Domain | Lysine-specific demethylase 4A (Homo sapiens), O75164 | AlphaScreen JMJD2A-Tudor / H3K4me3 peptide binding | Potency, µM (series often up to 114 µM), inactives show at the highest dose activity change, negative = inhibition, actives largely listed as inhibitors | actives 4.4% (n = 390,000) | AID 504339, 2011; further: on the % scale 0 is the no-effect control and ±100 the full control effect; nearly all actives have a fitted effect of over 50% in size
# An asterisk follows results filed as active; ? = inconclusive; . = no result shown; [ ] = another dose, or the depositor's remark. The call rests on the fitted dose curve; in most records, active means well fitted curve in the direction sought with a large enough effect; inconclusive means small, poorly fitted or top-dose-only effect, or another doubt; inactive means no such curve, though single readings can be large; an effect the other way counts as inactive or inconclusive. Potency means the concentration at half of the fitted maximal effect.
SMILES,HP1b binding inh,G9a inh,L3MBTL1 inh,Sfp inh,BAZ2B block,JMJD2A Tudor inh
Cc1ccccc1NCC(=O)c1ccc(Br)cc1,2.5%,?,9.9%,44.7µM*,?,-21.6%
O=CN/C=C/c1cc(O)ccc1O,?,1.41µM*,15.8µM*,14.1µM*,79.4µM*,3.16µM*
Cn1c(SCC(=O)c2cc(Cl)c(Cl)s2)nnc1-c1ccco1,-5.2%,?,-13.9%,17.8µM*,-31.8%,?
CN1/C(=C/C=C(/C#N)C(N)=O)C(C)(C)c2ccccc21,45.4%,?,-4.1%,15.5%,5.1%,3.5%
O=C(c1ccc(CSc2nc3ccncc3[nH]2)cc1)N1CCCCC1,?,25.1µM*,4.6%,-22.4%,79.4µM*,20µM*
COc1ccc(OCc2ccc(-c3nc(C#N)c(N4CCN(C)CC4)o3)o2)cc1,?,17.8µM*,.,.,31.6µM*,56.2µM*
Cc1c(C(=O)N2CCCC2)oc2c1-c1nn(CC(=O)NCc3ccccc3F)cc1CC2,11.4%,-31.8%[59 µM],.,.,?,-17.2%
O=C(O)/C=C/c1ccc2noc(-c3ccccc3)c2c1,36.0%,.,-1.0%,50.1µM*,-30.6%,-11.2%
COC1=CC(=O)C(O)=C(CCCCCCC/C=C/CCCCCCCC2=C(O)C(=O)C=C(OC)C2=O)C1=O,?,.,.,.,.,44.7µM*
CCC(C)N=C1Sc2nc3ccc(C)cc3cc2CN1CCOC (stereo not drawn),-10.2%,5.01µM*,15.0%,44.7µM*,-19.1%,44.7µM*
O=C(/C=C/c1cccs1)NC(=S)Nc1ccccc1,2.0%,.,-20.9%,-6.4%,31.6µM*,?
C#CCOCCOCCOCCNc1nc(N2CCN(C(=O)[C@H](CCC(=O)O)n3cc(C(N)Cc4ccc(O)cc4)nn3)CC2)nc(N2CCN(C(=O)[C@H](Cc3cc4ccccc4[nH]3)n3cc(C(N)[C@H](C)CC)nn3)CC2)n1 (stereo partly drawn),14.5%,4.4%[12.7 µM],?,2.7%,50.1µM*,44.7µM*
Cc1ccc(C(=O)/C=C/C(=O)O)cc1,10.3%,10µM*,7.3%,12.6µM*,11.2%,-13.8%
Cc1ccc(NC(=O)CCCc2ccccc2)c([N+](=O)[O-])c1,?,3.16µM*,-15.6%,3.5%,?,?
O=C(NC1(C(F)(F)F)NC(=O)N(c2ccc(F)cc2)C1=O)c1cccs1 (stereo not drawn),19.4%,-9.4%[59 µM],7.0%,12.6%,-4.5%,-9.7%
CCOc1cc(N2CCOCC2)c(OCC)cc1NC(=O)Cc1cccc2ccccc12,-16.8%,3.55µM*,.,-28.6%,22.4µM*,?
c1ccc(CNc2nc(-c3cccnc3)cs2)cc1,16.7%,50.1µM*,-0.8%,35.5µM*,?,?
COC(=O)[C@@]1(Cc2ccc(F)cc2)[C@H]2c3cc(C(=O)N(C)C)n(Cc4ccc(OC(F)(F)F)cc4)c3C[C@H]2CN1C(=O)c1ccccc1,.,50.1µM*,-0.2%,21.6%,-37.8%,.
COc1cc(CNCc2ccc(C)cc2)cc(OC)c1OC,?,28.2µM*,-7.0%,-22.3%,70.8µM*,20µM*
O=C(NCCN1CCCC1)c1ccc(Cn2c(=S)[nH]c3ccc(Br)cc3c2=O)cc1,12.0%,50.1µM*,.,-1.3%,-19.2%,-32.3%
O=S(=O)(Nc1nc2ccccc2nc1Cl)c1ccccc1,24.7%,39.8µM*,5.1%,16.5%,2.8%,-0.4%
COc1cccc(NC(=O)CC2C(=O)OCCN2Cc2ccccc2)c1 (stereo not drawn),86.8%,-31.6%[59 µM],.,.,-0.3%,-8.2%
CCOC(=O)c1ccc(S(=O)(=O)NNC(=O)c2cccc(N(C)C)c2)cc1,9.5%,11.2µM*,-9.1%,13.3%,.,-18.8%
Cc1ccccc1N1C(=O)c2sc3nc4c(c(=O)n3c2C1=O)CCC4,-49.1%,8.91µM*,-8.1%,22.4µM*,4.9%,?
CN(Cc1ccccc1)S(=O)(=O)c1ccc2[nH]c3c(c2c1)CCCCC3,-8.9%,?,.,.,-30.8%[57.1 µM],?
SMILES,HP1b binding inh,G9a inh,L3MBTL1 inh,Sfp inh,BAZ2B block,JMJD2A Tudor inh
Cc1ccc(C2=CSC3=NCCN23)c(C)c1,22.0%,?,-0.1%,-26.2%,2.9%,?
Oc1c(-c2cc(-c3ccco3)[nH]n2)ccc2ccccc12,-22.2%,?,.,7.1%,?,?
CN(C)c1ccc(/C=C2\SC(=S)N(Nc3ncc(C(F)(F)F)cc3Cl)C2=O)cc1,-5.3%,?,-11.4%,50.1µM*,?,-32.6%
O=c1c2c(-c3ccccc3)csc2ncn1/N=C/c1c2ccccc2cc2ccccc12,8.4%,?,.,8.7%,?,-27.6%
O=C(Nc1ccc2c(c1)OCO2)C1CC(=O)N(c2ccc3c(c2)OCCO3)C1 (stereo not drawn),28.0%,-6.6%,.,12.1%,?,-3.4%[57.1 µM]
Cn1c(-c2ccsc2)c(-c2cccs2)c2cc(Br)ccc21,93.1%,2.6%[0.501 µM],13.8%,.,?,2.8%
N=C1c2c(cc(=O)n3c2[nH]c2ccccc23)CN1CCN1CCOCC1,10.4%,35.5µM*,.,2.5%,.,-17.4%
CC(=O)Nc1ccc(C=NN=C2c3ccccc3-c3ccccc32)cc1,-13.3%,.,.,.,.,?
CN(C)c1ccc(C2CC(c3c(O)n(C4CCCCC4)c(=O)[nH]c3=O)=Nc3ccccc3S2)cc1 (stereo not drawn),13.4%,-9.0%[59 µM],.,.,2.8%,-10.3%
Cc1c(C)n(CC(O)CN2CCCCCC2)c2ccccc12 (stereo not drawn),-8.5%,35.5µM*,-6.0%,10.1%,?,?
O=C(c1ccccc1Cl)N1CCN(c2ncccn2)CC1,18.8%,.,.,.,.,7.2%
COc1ccccc1NC(=O)CSc1nnnn1-c1ccccc1OC,40.0%,70.8µM*,-0.9%,12.3%,5.5%,-9.0%
CCOC(=O)Cc1csc(NC(=O)c2cc3c(s2)CCCC3)n1,-3.1%,-18.5%,.,-2.0%,6.8%,-8.8%
Cn1c(=O)c2c(nc(NC(Cc3ccccc3)C(=O)O)n2Cc2ccccc2)n(C)c1=O (stereo not drawn),22.5%,56.2µM*,-5.7%,6.1%,?,-23.0%
CC(/C=N/NC(=O)c1nnn(-c2nonc2N)c1CN1CCCCC1)=C\c1ccccc1,27.5%,.,.,-9.5%,-16.7%,-15.1%
O=C(c1ccc(Cl)c(S(=O)(=O)N2CCOCC2)c1)N(Cc1nnc(-c2ccccc2Cl)o1)C1CC1,20.1%,-11.5%,-3.1%,.,-5.2%,-18.6%
